Data reported in PubChem BioAssay AID1159580 (chemical genetic matrix, 2015).
The campaign covered roughly 5,500 compounds. About 2,000 (36%) were called active. About 18% were inconclusive and are not listed. Cut-off read from the data, not from the text of the source: active = normalized growth mostly below about 0.91 (no sharp cut-off); inconclusive = no clear call, values can overlap the other calls; inactive = mostly above about 0.92. This is one part of the list.

Assay: chemical genetic growth profiling, strain panel (AID 1159580);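 note: tested at 20 µM; growth read once vehicle control cultures reached saturation at 30 °C; 1 = growth at the plate median or of vehicle wells; lower values mean less growth of the strain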
Settings: S. cerevisiae deletion strains, growth OD
[1] = locus YAL040C, strain CLN3, active compounds read low
[2] = locus YCL061C, strain MRC1 (second series), active compounds read low
[3] = locus YDR150W, strain NUM1, active compounds read low
[4] = locus YDR363W, strain ESC2, active compounds read low
[5] = locus YER002W, strain NOP16, active compounds read low
[6] = locus YMR263W, strain SAP30, active compounds read low
[7] = locus YMR307W, strain GAS1, active compounds read low
[8] = locus YNL175C, strain NOP13, active compounds read low
[9] = locus YNL197C, strain WHI3, active compounds read low
[10] = locus YNL224C, strain SQS1, active compounds read low
[11] = locus YNL322C, strain KRE1, active compounds read low
[12] = locus YOR083W, strain WHI5 (second series), active compounds read low
[13] = locus YPL055C, strain LGE1, active compounds read low
[14] = locus YPL241C, strain CIN2, active compounds read low
[15] = locus YAL013W, strain DEP1, active compounds read low
[16] = locus YNL153C, strain GIM3, active compounds read low

Measured: normalized growth

CN=C(NC#N)Nc1ccc(C2=NNC(=O)CC2C)cc1 (stereo not given)
inactive: [1] 1.08 | [2] 0.999 | [3] 1.01 | [4] 1.01 | [5] 0.986 | locus YGR078C, strain PAC10, active compounds read low 1 | [6] 1 | [7] 1 | locus YNL128W, strain TEP1, active compounds read low 1 | [8] 0.995 | [9] 0.994 | [10] 0.994 | [11] 0.986 | [12] 1 | [13] 0.996 | [14] 0.998

Cc1o[nH]c(=O)c1CC(N)C(=O)O (stereo not given)
inactive: [15] 0.998 | [1] 1 | [2] 1 | [4] 1.01 | [5] 0.997 | locus YGR229C, strain SMI1, active compounds read low 0.995 | [6] 0.999 | [16] 0.989 | [8] 1 | [10] 1.01 | [11] 1.01 | [12] 0.982 | [13] 1 | [14] 1.01

COC1CC2CCC(C)C(O)(O2)C(=O)C(=O)N2CCCCC2C(=O)OC(C(C)CC2CCC(O)C(OC)C2)CC(=O)C(C)/C=C(\C)C(O)C(OC)C(=O)C(C)CC(C)/C=C/C=C/C=C/1C (stereo not given)
active: locus YAL021C, strain ccr4, active compounds read low 0.0589 | locus YAL026C, strain drs2, active compounds read low 0.0607 | locus YAL030W, strain snc1, active compounds read low 0.057 | locus YBL061C, strain skt5, active compounds read low 0.0636 | locus YBR009C, strain hhf1, active compounds read low 0.0589 | locus YBR023C, strain chs3, active compounds read low 0.0647 | locus YBR171W, strain sec66, active compounds read low 0.0879 | locus YBR231C, strain swc5, active compounds read low 0.0671 | locus YBR279W, strain paf1, active compounds read low 0.061 | locus YCL011C, strain gbp2, active compounds read low 0.0563 | locus YCL016C, strain dcc1, active compounds read low 0.064 | locus YCL061C, strain MRC1, active compounds read low 0.0664 | locus YCL069W, strain vba3, active compounds read low 0.0634 | locus YCR088W, strain abp1, active compounds read low 0.0633 | locus YDL005C, strain med2, active compounds read low 0.105 | locus YDL040C, strain nat1, active compounds read low 0.062 | locus YDR001C, strain nth1, active compounds read low 0.062 | locus YDR069C, strain doa4, active compounds read low 0.0638 | locus YDR137W, strain rgp1, active compounds read low 0.108 | locus YDR159W, strain sac3, active compounds read low 0.0822 | locus YDR195W, strain ref2 0.107 | locus YDR297W, strain sur2, active compounds read low 0.0574 | locus YDR334W, strain swr1, active compounds read low 0.0661 | locus YDR335W, strain msn5, active compounds read low 0.0641 | locus YDR392W, strain spt3, active compounds read low 0.0747 | locus YEL003W, strain gim4, active compounds read low 0.0561 | locus YEL037C, strain rad23, active compounds read low 0.06 | locus YEL061C, strain CIN8 (second series), active compounds read low 0.0638 | locus YER015W, strain faa2, active compounds read low 0.063 | locus YER016W, strain bim1, active compounds read low 0.0636 | locus YER111C, strain swi4, active compounds read low 0.0777 | locus YER155C, strain BEM2 (second series), active compounds read low 0.0886 | locus YFR010W, strain ubp6, active compounds read low 0.0722 | locus YGL167C, strain pmr1, active compounds read low 0.106 | locus YGL173C, strain kem1, active compounds read low 0.0674 | locus YGL227W, strain vid30, active compounds read low 0.0637 | locus YGL240W, strain doc1, active compounds read low 0.0777 | locus YGL253W, strain hxk2, active compounds read low 0.0553 | locus YHR013C, strain ard1, active compounds read low 0.0984 | locus YHR027C, strain rpn1, active compounds read low 0.0663 | locus YHR030C, strain SLT2, active compounds read low 0.0959 | locus YHR079C, strain IRE1, active compounds read low 0.1 | locus YHR142W, strain chs7, active compounds read low 0.0702 | locus YJL092W, strain hpr5, active compounds read low 0.0602 | locus YJL095W, strain BCK1 (second series), active compounds read low 0.0568 | locus YJL095W, strain BCK1, active compounds read low 0.0941 | locus YJL115W, strain asf1, active compounds read low 0.0785 | locus YJL129C, strain trk1, active compounds read low 0.083 | locus YJL154C, strain vps35, active compounds read low 0.0627 | locus YJL164C, strain tpk1, active compounds read low 0.0565 | locus YJL166W, strain qcr8, active compounds read low 0.0582 | locus YJL187C, strain SWE1, active compounds read low 0.0583 | locus YJR066W, strain TOR1, active compounds read low 0.00105 | locus YKL160W, strain elf1, active compounds read low 0.0628 | locus YKR026C, strain gcn3, active compounds read low 0.0857 | locus YKR091W, strain srl3, active compounds read low 0.063 | locus YLL001W, strain dnm1, active compounds read low 0.0594 | locus YLL026W, active compounds read low 0.0565 | locus YLL041C, strain sdh2, active compounds read low 0.0584 | locus YLR027C, strain aat2, active compounds read low 0.056 | locus YLR113W, strain HOG1, active compounds read low 0.116 | locus YLR221C, strain rsa3, active compounds read low 0.0587 | locus YLR258W, strain gsy2, active compounds read low 0.0578 | locus YLR262C, strain YPT6 (second series), active compounds read low 0.0827 | locus YLR320W, strain mms22, active compounds read low 0.0745 | locus YLR342W, strain FKS1, active compounds read low 0.0654 | locus YLR357W, strain rsc2, active compounds read low 0.123 | locus YLR370C, strain arc18, active compounds read low 0.0626 | locus YLR384C, strain iki3, active compounds read low 0.0638 | locus YML120C, strain ndi1, active compounds read low 0.0575 | locus YMR058W, strain fet3, active compounds read low 0.0611 | locus YMR125W, strain sto1, active compounds read low 0.0751 | locus YMR129W, active compounds read low 0.0593 | locus YMR205C, strain PFK2, active compounds read low 0.077 | locus YMR231W, strain pep5, active compounds read low 0.0735 | locus YNL071W, strain lat1, active compounds read low 0.0603 | locus YNL183C, strain NPR1, active compounds read low 0.00606 | locus YNL209W, strain ssb2, active compounds read low 0.0636 | locus YNL248C, strain rpa49, active compounds read low 0.0637 | locus YNL322C, strain KRE1 (second series), active compounds read low 0.0917 | locus YNR049C, strain mso1, active compounds read low 0.0601 | locus YOR001W, strain rrp6, active compounds read low 0.0618 | locus YOR070C, strain gyp1, active compounds read low 0.0602 | locus YOR080W, strain dia2, active compounds read low 0.0718 | locus YOR083W, strain WHI5, active compounds read low 0.0613 | locus YOR106W, strain vam3, active compounds read low 0.0579 | locus YOR231W, strain MKK1, active compounds read low 0.101 | locus YOR265W, strain rbl2, active compounds read low 0.062 | locus YOR270C, strain vph1, active compounds read low 0.0796 | locus YOR290C, strain snf2, active compounds read low 0.0616 | locus YPL051W, strain arl3, active compounds read low 0.0737 | locus YPL078C, strain atp4, active compounds read low 0.0674 | locus YPL106C, strain sse1, active compounds read low 0.0858 | locus YPL240C, strain hsp82, active compounds read low 0.0583 | locus YPL256C, strain CLN2, active compounds read low 0.117

CC(=O)NNC(=O)N1Cc2ccccc2Oc2ccc(Cl)cc21
inactive: [15] 1.04 | [1] 1 | [2] 1.02 | [3] 1.02 | [4] 1.03 | [5] 1 | [7] 0.997 | [16] 1.02 | [8] 0.989 | [9] 1.01 | [10] 0.984 | [11] 1.03 | [12] 1.01 | [13] 1.04 | [14] 1
